For 66 compounds, INHIBITION results are on record in ChEMBL document CHEMBL4513216, “Probing the Open Global Health Chemical Diversity Library for Multistage-Active Starting Points for Next-Generation Antimalarials” (ACS Infect Dis, 2020).

The whole screen tested about 69,000 compounds, of which about 8,600 (12%) showed an effect of 50% or more. This excerpt belongs to a sample that is enriched for strong results.

The assay deals with Plasmodium berghei. Kind of assay: Screen against P. berghei liver stage (PbLuc), transformed with Luciferase, at 10uM. It is filed as functional, HepG2. The settings on record: tested at 10 uM.
As for `O=C(Cc1ccccc1)N1CCC2(CC(=O)N(c3cccc(F)c3)C2)C1` (stereo unspecified), the INHIBITION stood at 5.65%. In the case of `Cc1ccc2nc(NCCN3CCOCC3)n(C)c(=O)c2c1`, the INHIBITION was -22.4%. The value for `CCOC(=O)C(C)Nc1ccc(CCN2CCOCC2)cc1` (stereo unspecified) was -30.1%. To `Fc1ccc(CNCC2OCCc3cn(CC4CC4)nc32)cc1` (stereo unspecified) belongs 46.6%; to `Cn1nnc(NCc2ccc(-c3ccc(Br)cc3)o2)n1`, 0.868%; to `O=C(O)COc1ccc(CN2CCCC(CCc3ccccc3)C2)cc1` (stereo unspecified), 28.5%. Consider `CC(C(=O)NCC(F)(F)F)N1CCC(N2CCN(C)C2=O)CC1` (stereo unspecified), for which the INHIBITION was found to be 35.9%.

For the compound `CO[C@@H]1CC[C@H]2[C@H]1OCCN2C(=O)c1ccc(C)nc1`, the INHIBITION was 67%. To `Cc1ccc(CN2C[C@@H]3[C@@H](C(=O)N4CCCC4)CCS(=O)(=O)[C@@H]3C2)cc1` belongs -10.9%; to `COc1cc(C2SCC(=O)Nc3ccsc32)cc(OC)c1OC` (stereo unspecified), 29.4%. The value for `Cc1cc(C)n(CC2CCCCN2CC(=O)Nc2nccs2)n1` (stereo unspecified) was 77.6%.

Consider `CC(C)Oc1ccccc1C1CC(=O)Nc2nc(N3CCOCC3)sc21` (stereo unspecified), for which the INHIBITION was -41.2%. In the case of `Cc1ccc(C)n1C(C)C(=O)N1CCCN(Cc2cscn2)CC1` (stereo unspecified), the INHIBITION was determined as 26.55%. To `CS(=O)(=O)N[C@@H]1CCO[C@]2(CCN(C(=O)c3cscn3)C2)C1` belongs 35.7%; to `CC(C)Oc1ccc2c(NC(=O)CNC(N)=O)nn(CC(F)(F)F)c2c1`, 29.7%; to `Cn1cc(Cl)cc1C(=O)N1CCN(Cc2cccs2)CC1`, -13.575%. The value for `CN(CC(O)C(F)(F)F)C(=O)Nc1cccc(C(F)F)c1` (stereo unspecified) was 40.7%; that for `COCc1cn(CC2CCN(Cc3c(C)[nH]c4ccccc34)CC2)nn1` was 15.8%. The value for `CCOC(=O)CNC(=O)N1CCN(c2ncccn2)CC1` was 63.5%. Regarding `CC(NC(=O)COc1cccc[n+]1[O-])C1CC1` (stereo unspecified), the INHIBITION came to 76.7%. To `c1ccc(C(CC2CN(Cc3ncc[nH]3)CCO2)c2ccccc2)cc1` (stereo unspecified) belongs 43.9%; to `CCn1nc2c(cc1=O)CN(Cc1nc(-c3ccsc3)no1)CC2`, 7.7%; to `O=C(Nc1cccnc1)[C@H]1C[C@H]2CN(Cc3ccc(F)cc3)C[C@@H]1O2`, 63.7%. The value for `CCCC(C)CS(=O)(=O)NCc1cccnc1OC` (stereo unspecified) was 1.94%; that for `Cn1cnc(S(=O)(=O)N2C[C@H]3CN(Cc4cccnc4)C[C@H]3C2)c1` was 49.1%; that for `COc1cc2nc(C)n(CC(=O)NCCN(C)C)c(=O)c2cc1OC` was 2.55%. In the case of `Cn1cc(CN2CCn3cc(CNC(=O)CC4CC4)nc3C2)cn1`, the INHIBITION is recorded as 33.4%.

`O=C(COCc1nc(-c2ccncc2)no1)N1CCCC1`: the INHIBITION amounted to 16.8%. On to `CC(C)C(=O)NC1CCCN(C(=O)c2cc3ccccc3cc2O)C1` (stereo unspecified), for which the INHIBITION is reported as -13.3%. To `CC(NC(=O)NCCCn1cncn1)c1ccc(F)cc1` (stereo unspecified) belongs -1.7%; to `Cc1cc(C)cc(C(=O)NCc2ncnn2C)c1`, 57.2%; to `Cn1cc(N2C(=O)CC[C@@H]3[C@H]2CCN3CC2CCOCC2)cn1`, 8.52%. For `Cc1cc(C2CCCN2Cc2ccc(C(=O)Nc3nccs3)cc2)on1` (stereo unspecified), the INHIBITION came to 7.97%. With `CC(C)c1nccn1C1CCCN(C(=O)CCc2cscn2)C1` (stereo unspecified), the INHIBITION came to 62.1%.

In the case of `CC(CNC(=O)CCn1cncn1)N1CCc2ccccc21` (stereo unspecified), the INHIBITION is reported as -7.7%. To `CN(C)C(=O)c1cnc2n1CCN(Cc1cccc(C#N)c1)C2` belongs 33.4%; to `Cc1nn(C)c(C)c1CN(C)C(=O)c1cc(NC(=O)C2CC2)n(C)n1`, 44.05%; to `C[C@H]1CN(c2ccccn2)C[C@@]12CCN(Cc1cccnc1)C2=O`, 48.4%. For the compound `O=C(NCc1cn2c(n1)CN(Cc1ccncc1)CC2)C1CCC1`, the INHIBITION was 43.9%. With `CC(C)C(=O)N1CC[C@H]2N(C)CC[C@@]2(C(=O)N2CCOCC2)CC1`, the INHIBITION worked out at 14.9%. To `CS(=O)(=O)Nc1ccn(Cc2ccc(Cl)cc2)n1` belongs 58.2%.

As for `Cc1nc(CN2C[C@@H]3CN(C(=O)c4cccn4C)C[C@@H]3C2=O)cs1`, the INHIBITION is given as 39.8%. To `Fc1cnccc1CN1CCCC2(CCN(c3ncccn3)CC2)C1` belongs 30.3%; to `COc1ccc(-n2ccc(C(=O)NCCN3CCCC(C)C3)n2)cc1` (stereo unspecified), 62.1%; to `O=C(Cc1ccc2c(c1)OCO2)N1CCN(c2ccncc2)CC1`, 49%. To `CCC(C)(COc1ncccc1Cl)NCC(=O)NC1CCCCC1` (stereo unspecified) belongs 68.5%; to `CC(=O)c1cccc(-c2c[nH]c(C)n2)c1`, -30.5%; to `Cc1csc2c(N3CCNC(C(=O)NCc4cccnc4)C3)ncnc12` (stereo unspecified), 16.9%. The value for `CN(C)S(=O)(=O)N1C[C@@H](Oc2ccccn2)[C@H]2OCCC[C@H]21` was -4.74%. Take `COCc1nc(CN2CCN(c3ccc(OC)cc3)C(=O)C2C)no1` (stereo unspecified): the INHIBITION was 11%. Turning to `N#Cc1cccnc1OC1CCN(C(=O)NCc2ccccc2)CC1`, the INHIBITION was found to be 52.6%. The value for `O=S(=O)(c1cccs1)N1CC[C@H]2[C@H]1CCN2c1ncccn1` was -27%; that for `CS(=O)(=O)c1ccc(NC(=O)NC2(c3ccccc3)CCC2)cc1` was 36.7%. The value for `CN(Cc1ccc(F)cc1)S(=O)(=O)N1CCOCC1` was -8.005%; that for `Cc1cc(C)nc(Nc2cccc(C3CCCN(S(C)(=O)=O)C3)n2)n1` (stereo unspecified) was 44.8%. To `COCC(=O)N1CC[C@]2(O)CCN(Cc3ccsc3)C[C@@H]2C1` belongs 10.5%. As for `CC(C)N1CCO[C@@H]2CN(S(=O)(=O)c3cccs3)CC[C@@H]2C1`, the INHIBITION came out at 42.4%. As to `Cc1cc(C(=O)NCC(C)N2CCc3ccccc32)no1` (stereo unspecified), the INHIBITION was determined as 21.8%.

For the compound `Cc1nn(C)c2nc(NC(C)c3nnn[nH]3)sc12` (stereo unspecified), the INHIBITION is given as 1.24%. In the case of `COCCN1C(=O)[C@]2(CC[C@@H]3CN(C(=O)NCC(C)C)C[C@@H]32)N=C1C`, the INHIBITION stood at 18.1%. As for `CCc1nnc(CN2CCCN(C(=O)c3ccccn3)CC2)o1`, the INHIBITION is on record as -47.6%. To `CCC(NC(=O)c1cc(CC(C)C)nn1C)c1cccc(C)n1` (stereo unspecified) belongs 86.7%; to `CN1CCC2(CC1)CC(NC(=O)c1csnn1)c1ccccc1O2` (stereo unspecified), 59.3%; to `Cc1cc(=O)c(C(=O)N2CCC(C(O)Cc3ccccc3)CC2)c(C)[nH]1` (stereo unspecified), 35.8%. To `O=C(NCC1CCS(=O)(=O)C1)c1ccc(NC(=O)c2ccco2)cc1` (stereo unspecified) belongs 18.6%; to `O=C(NCCN1CCCCC1)C(c1ccccc1)N1CCCC1` (stereo unspecified), -22.1%.
